From PubChem
SARS PLpro yeast – blocks SARS-CoV papain-like protease in a yeast assay | S. cerevisiae expressing SARS-CoV PLpro, growth rescue | Potency, µM (top dose mostly 32.9 µM), for inactives: top-dose activity, positive = growth rescue, usual class: activators | 330,000 compounds, 0.19% hits; calls by dose curve; further: 0% is about no effect; nearly all actives have a fitted effect of over 55% in size
Pf growth 96h – P. falciparum growth inhibition at 96 hours; Potency, µM (highest dose often 28.7 µM), for the others: at the top dose activity change, negative = inhibition, actives largely listed as inhibitors; P. falciparum luciferase reporter growth, 96 h; 320,000 compounds, 6.9% hits; further: on the % scale 0 is the no-effect control and ±100 the full control effect
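P. falciparum expressing integrated firefly luciferase grown in erythrocytes (2% hematocrit, 0.05% parasitemia final) with compounds for 96 hours at 37 C, 5% CO2. Growth inhibition read as loss of luminescence after adding luciferase detection reagent.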
Sm TGR inh – S. mansoni TGR enzyme inhibition | purified TGR, DTNB reduction, TNB absorbance 405 nm | Potency, µM (doses to about 114 µM), inactives show at the highest dose activity change, negative = inhibition, hits mostly inhibitors | 360,000 compounds, 3% hits; further: on the % scale 0 is the no-effect control and ±100 the full control effect; nearly all actives have a fitted effect of over 60% in size
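First, TGR (20 nM dispensed) and NADPH were mixed with compound. Second, a 15 min room-temperature incubation followed. Third, further NADPH and then DTNB were added to start the reaction. Finally, TNB absorbance was monitored kinetically.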
Pf growth 48h – inhibits P. falciparum growth in the first generation, 48 h | 310,000 compounds, 5.9% hits | Potency, µM (titrated, usually from 28.7 µM), for the others: at the top dose activity change, negative = inhibition, hits mostly inhibitors | P. falciparum luciferase growth in erythrocytes, 48 h; further: on the % scale 0 is the no-effect control and ±100 the full control effect
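Firefly luciferase activity from engineered P. falciparum reports growth; inhibitors lower the luminescent signal. Cultures contained 2% hematocrit erythrocytes at 0.1% final parasitemia.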
Starred values were filed as active, the others as inactive; ? = inconclusive; · = no result given; [ ] = dose if it differs, or a comment. Most compounds without a hit are left out; they make up all but 12% or so of the library. Unless noted, the call rests on the fitted dose curve; in most records, active means well fitted curve in the direction sought with a large enough effect; inconclusive means small, poorly fitted or top-dose-only effect, or another doubt; inactive means no such curve, though single readings can be large; an effect the other way counts as inactive or inconclusive. Potency means the concentration at half of the fitted maximal effect.

SMILES	SARS PLpro yeast	Pf growth 96h	Sm TGR inh	Pf growth 48h
COc1ccccc1C(=O)Nc1cc2c(cc1N1CCOCC1)n(C)c(=O)n2C	·	·	8%	·
CC1(C)CC(=O)C(CS(=O)(=O)c2ccccc2)=C(Cl)C1	?	1%	7.1µM*	74%
CCCN(C(=O)c1cc(S(=O)(=O)N2CCc3ccccc32)cn1C)c1ccc(OCC)cc1	·	·	-2%	·
COC(=O)C1C(=O)C2=C(CC1C)NC(=O)CC2c1ccccc1 (stereo not drawn)	-8%	-21%	-20%	?
CC(C(=O)Nc1cccc([N+](=O)[O-])c1)N1CCN(C/C=C/c2ccccc2)CC1 (stereo not drawn)	-17%	13µM*	1%	?
COc1ccc(CN(C)CC2CCCN(CCc3ccc(Cl)cc3)C2)cc1OC (stereo not drawn)	-1%	-10%	0%	?
CCC1CN(C(=O)N2CCC(C(=O)N3CCN(c4ccccc4)CC3)CC2)c2ccccc2O1 (stereo not drawn)	·	·	-3%	·
CC(C)[C@H](Nc1ccc(S(=O)(=O)N2CCOCC2)cc1[N+](=O)[O-])C(=O)OCC(=O)N(C(C)C)C(C)C	5%	5.2µM*	-12%	?
C=CCC1C=C(Cc2ccccc2)CC(CC=C)N1 (stereo not drawn)	6%	4%	?	?
CN(CC(=O)Nc1ccccc1Br)C(=O)CCCSc1nc2ccccc2[nH]1	28%	?	1%	-19%
COc1ccccc1CCNC(=O)CCSc1nc(-c2ccco2)cc(C(F)(F)F)n1	-11%	-1%	?	8.3µM*
CNc1nc2ccccc2n1CC(=O)c1ccccc1	-5%	-107%	4%	83%
CCOc1cc(C(C(=O)NCC2CCCO2)N(C(=O)Cn2nnc3ccccc32)c2ccc(NC(C)=O)cc2)ccc1O (stereo not drawn)	-1%	7%	22µM*	4%
Cc1onc(-c2c(Cl)cccc2Cl)c1C(=O)c1c[nH]c(C(=O)NCC2CCCO2)c1 (stereo not drawn)	-3%	?	1%	10µM*
Cc1[nH]n(-c2ccccc2)c(=O)c1N=Nc1c(O)cc(S(=O)(=O)N(C)C)c2ccccc12	4%	4.1µM*	?	3.3µM*
CN(Cc1nc2ccccc2n1C)C(=O)c1ccco1	-8%	1.7µM*	0%	15%
O=C(CN1C(=O)c2ccccc2C1=O)NN1C(=O)c2ccccc2C1=O	-2%	56%	-2%	28%
c1ccc(N2CC3CCc4ccccc4C3=N2)cc1 (stereo not drawn)	0%	147%	45µM*	148%
COCCn1c(SCC(=O)Nc2ccc(S(=O)(=O)N3CCOCC3)cc2)nc2ccccc21	-1%	47%	-1%	10µM*
COc1ccc(N2CCN(C(=O)CCn3c(=O)c4cccn4c4cccnc43)CC2)cc1	·	·	-1%	·
CCOc1ccc(-n2c(=O)c3c(C)c(C)sc3n(Cc3cc(=O)n4cc(Cl)ccc4n3)c2=O)cc1	·	·	10%	·
CO/N=C(/COc1ccc(F)cc1)c1ccc(OC)cc1	0%	0%	25µM*	·
CN(C)CCNS(=O)(=O)c1ccc(N2CCN(c3ccc(F)cc3)CC2)c([N+](=O)[O-])c1	5%	?	1%	12µM*
Nc1nc(C(=O)N2CCOCC2)nn1C(=O)c1ccc(Cl)cc1	13%	10µM*	35µM*	17%
O=C(NC1CCCCC1)C(c1ccc(O)cc1)N(C(=O)c1cnccn1)c1cccc(F)c1 (stereo not drawn)	5%	18%	-16%	-2%
SMILES	SARS PLpro yeast	Pf growth 96h	Sm TGR inh	Pf growth 48h
CC(=O)C(N=Nc1ccccc1)(Sc1nnc(-c2ccccc2)n1-c1ccccc1)C(=O)Nc1ccccc1 (stereo not drawn)	-18%	12µM*	5%	13µM*
CC(OC(=O)c1ccc(OCC2CCCO2)cc1)C(=O)N(C)Cc1ccccc1 (stereo not drawn)	-4%	4.7µM*	-3%	3.3µM*
Cc1sc2nc3c4ccccc4c(NCc4ccco4)nn3c(=O)c2c1C	-1%	5.9µM*	50µM*	59%
CCc1ccc(OCCCC(=O)Nc2ccc(N3CCOCC3)cc2)cc1	0%	7.4µM*	7%	-18%
C=CCn1c(SCC(=O)Nc2ccc(F)cc2)nc2ccccc2c1=O	4%	5.2µM*	?	?
Cc1cccc(NC(=O)N2CC(=O)Nc3sc4c(c3C2c2ccccc2)CCCC4)c1C (stereo not drawn)	·	·	3%	·
Cc1ccc(C)c(Cn2c(SCC(=O)NCc3ccccc3)nc3ccccc32)c1	·	·	7%	·
O=C(CSc1nc(-c2cccc(Cl)c2)nc2cc(=O)[nH]n12)Nc1ccccc1	·	·	-1%	·
CCOC(=O)c1ccc(N2C(=O)c3[nH]nc(-c4ccccc4)c3C2c2cccs2)cc1 (stereo not drawn)	·	·	-3%	·
C=CCn1c(=NC(=O)c2ccc(S(=O)(=O)N3CCc4ccccc4C3)cc2)sc2cc(S(N)(=O)=O)ccc21	9%	?	4%	-24%
CCC(=O)N1CCN(c2ccc(NC(=S)NC(=O)COc3ccccc3)cc2)CC1	-2%	15µM*	?	-10%
CCc1cccc(CC)c1NC(=O)CN1CCN(c2ccccc2)CC1	7.1µM*	-1%	-22%	-19%
